HGIII-sPLA2 inh: Inhibits HGIII-sPLA2 liposome hydrolysis, primary screen; hit rate 0.56% among 370,000; AID 743126; Q9NZ20; QFRET BODIPY PC-A2 liposome hydrolysis, fluorescence; inhibition, % at 12.2 µM;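 active = inhibition above mean plus 3 SD of compounds lying within the high and low control bounds, cut at about 19% in these data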;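 also: 0% = median of test compound wells and 100% = no enzyme DMSO wells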
ADAM17 inh: inhibitors of human ADAM17; inhibition, % at 6.95 µM; hit rate 0.83% among 370,000; recombinant ADAM17, EDANS/DABCYL FRET peptide cleavage; AID 720648; P78536;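 active = inhibition above the mean of compounds lying between control limits plus 3 SD, set per campaign, cut at about 8.5% in these data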;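 also: 0% = DMSO-only wells as the low control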
ADAM10 inh: inhibits human ADAM10. recombinant ADAM10, EDANS/DABCYL FRET peptide cleavage, 3 h. inhibition, % at 7 µM. hit rate 0.62% among 370,000. AID 720582;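 active = inhibition above a per-campaign cutoff equal to the mean of compounds falling between control-based bounds plus 3 SD, cut at about 20% in these data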;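 also: 0% = DMSO wells while the 100% control is not disclosed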
PLCg1 inh: blocks human PLC-gamma1 enzyme activity | hit rate 0.84% among 370,000 | inhibition, % at 12.2 µM | purified PLC-gamma1, fluorogenic substrate, fluorescence; in the data active = inhibition above about 9.5%
PLC-beta3 inh: PLC-beta3 (human) inhibition, primary screen | hit rate 0.18% among 370,000 | AID 720704 | inhibition, % at 12.2 µM | Purified PLC-beta3, fluorogenic substrate, fluorescence | Q01970;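 also: 0% = median of compound wells on plate and 100% = full blocker control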
KLK7 zymogen act: activates the human kallikrein-7 zymogen; activation, % at 7 µM; hit rate 0.9% among 370,000; purified proKLK7, EDANS-DABCYL substrate fluorescence; 100% is mature enzyme control, 0% vehicle; P49862;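 active = activation above the mean of all tested compounds plus 3 SD, computed per campaign excluding outliers beyond control limits, cut at about 13% in these data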
PLCgamma1 ctr: PLC-gamma1 inhibition, counter-screen for PLC-beta3 hits. shares compounds with PLCg1 inh. purified PLC-gamma1, fluorogenic substrate, fluorescence. inhibition, % at 12.3 µM. hit rate 3.1% among 3,300; in the data active = inhibition above about 9.5%
PLCb3 confirm: human PLC-beta3 inhibition, confirmation. hit rate 1% among 3,300. shares compounds with PLCg1 inh. purified PLC-beta3, fluorogenic substrate fluorescence. inhibition, % at 12.3 µM
* marks the source's active call; other numbers are inactive results. This is a sample that favours compounds with a hit; in the whole collection about 3.4% have one here. Rule as the data show it, unless noted: active = inhibition above about 11%; inactive = the rest.

For OC1(C#Cc2c(-c3ccsc3)oc3ccc(N4CCOCC4)cc23)CCCCC1 the results were HGIII-sPLA2 inh -11.9, ADAM17 inh -34.5, ADAM10 inh -108.6, PLCg1 inh -404.8, PLC-beta3 inh inactive and KLK7 zymogen act -41.3.
`CC1CCCN(c2ccc(C(=O)Nc3ccc4c(c3)OCO4)cc2[N+](=O)[O-])C1` (centres undefined) gave HGIII-sPLA2 inh 3.1, ADAM17 inh 6.2, ADAM10 inh 18.6, PLCg1 inh 5.8, PLC-beta3 inh 6.2 and KLK7 zymogen act 0.1.
Screening O=C(CNC(=O)c1cccc(F)c1)OCC(=O)N1CCCc2ccccc21 returned HGIII-sPLA2 inh 4.9, ADAM17 inh 2.2, ADAM10 inh 0.4, PLCg1 inh 12.1*, PLC-beta3 inh 4.9, KLK7 zymogen act 0.1, PLCgamma1 ctr -1.8 and PLCb3 confirm -0.5.
`COc1ccccc1NC(=O)Cn1c(=O)n(C)c(=O)c2sc3c(c21)COC(C)(C)C3` gave HGIII-sPLA2 inh 8.5, ADAM17 inh 0.8, ADAM10 inh 10.5, PLCg1 inh 12.5*, PLC-beta3 inh 2.4, KLK7 zymogen act 0.4, PLCgamma1 ctr -4.6 and PLCb3 confirm 1.2.
`COC(=O)C1=C(C)N(C)C(=NCc2cccc(C(F)(F)F)c2)NC1c1ccccc1C(F)(F)F` (centres undefined) gave HGIII-sPLA2 inh -13.2, ADAM17 inh 2.3, ADAM10 inh -2.1, PLCg1 inh 0.1, PLC-beta3 inh 6.4 and KLK7 zymogen act 1.0.
Screening CC(C)CCCCCCCCc1cccc(O)c1C(=O)O returned HGIII-sPLA2 inh -35.0, ADAM17 inh 4.3, ADAM10 inh 19.2, PLCg1 inh -2.4, PLC-beta3 inh -3.1 and KLK7 zymogen act -0.5.
CC(=O)Nc1cc(C(=O)N(C)Cc2ccccc2)ccc1S(=O)(=O)c1ccc(C)cc1 was read as HGIII-sPLA2 inh -5.2, ADAM17 inh -1.9, ADAM10 inh -4.9, PLCg1 inh -0.2, PLC-beta3 inh 1.2 and KLK7 zymogen act -0.8.
O=C(NC1CCCC1)C(c1ccncc1)N(C(=O)Cc1cccs1)c1cccc(F)c1 (centres undefined) was read as HGIII-sPLA2 inh 0.1, ADAM17 inh 1.0, ADAM10 inh 8.8, PLCg1 inh 4.3, PLC-beta3 inh -1.7 and KLK7 zymogen act 0.6.
`Cc1ccccc1-c1ccc2c(c1)[C@@H]1C[C@H](N(C)S(=O)(=O)c3ccc(Cl)cc3)[C@H]([C@H](C)O)CN1CC2` gave HGIII-sPLA2 inh 4.7, ADAM17 inh -16.4, ADAM10 inh -99.4, PLCg1 inh -112.6, PLC-beta3 inh -141.4 and KLK7 zymogen act 5.1.
Screening COc1ccccc1N(CC(=O)NCc1ccco1)S(=O)(=O)c1ccc(C)cc1 returned HGIII-sPLA2 inh -5.4, ADAM17 inh -2.0, ADAM10 inh -7.3, PLCg1 inh -3.3, PLC-beta3 inh -6.6 and KLK7 zymogen act 0.1.
For CC(=O)C1C(c2ccccc2)c2c(n[nH]c2C)CC1(C)O (centres undefined) the results were HGIII-sPLA2 inh 8.0, ADAM17 inh 1.7, ADAM10 inh 5.6, PLCg1 inh 11.7*, PLC-beta3 inh 3.3, KLK7 zymogen act -0.4, PLCgamma1 ctr -4.2 and PLCb3 confirm -2.6.
CSc1nc(C)c(Cc2ccccc2)c(=O)[nH]1 was read as HGIII-sPLA2 inh 3.7, ADAM17 inh 1.6, ADAM10 inh -1.2, PLCg1 inh 10.9*, PLC-beta3 inh -0.4, KLK7 zymogen act -0.6, PLCgamma1 ctr -10.7 and PLCb3 confirm -2.9.
Screening CCC(C)NC(=O)C1(O)c2ccccc2NC(=O)N1c1ccc(C)c(C)c1 (centres undefined) returned HGIII-sPLA2 inh 4.8, ADAM17 inh 3.9, ADAM10 inh 0.4, PLCg1 inh 11.4*, PLC-beta3 inh 6.8, KLK7 zymogen act -0.9, PLCgamma1 ctr -7.2 and PLCb3 confirm -19.5.
CC1(C(=O)NC2CCCCCCC2)CCC(=O)N1Cc1cccnc1 (centres undefined) was read as HGIII-sPLA2 inh 0.3, ADAM17 inh 2.1, ADAM10 inh -0.9, PLCg1 inh 13.1*, PLC-beta3 inh 4.1, KLK7 zymogen act 1.0, PLCgamma1 ctr -0.3 and PLCb3 confirm -1.5.
